Source: PubChem BioAssay (NCATS)
Inconclusive results are not listed. Where a call stands in place of a potency, no number is given. Activity calls are given as the source filed them. Calls follow the shape of the dose curve; as a rule, active = well fitted curve in the direction sought with a large enough effect; inconclusive = small, poorly fitted or top-dose-only effect, or another doubt; inactive = no such curve, though single readings can be large; an effect the other way counts as inactive or inconclusive.

Tests used:
[1] = biological target: Calcium and integrin-binding protein 1 (Homo sapiens) (UniProt Q99828); experiment: Primary qHTS for Identification of Calcium Integrin Binding Protein 1 (CIB1) Competitor (AID 1508620);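 also: GST tagged CIB1 binding a fluorescein labelled alphaIIb integrin peptide tracer; top concentration of the series differs between compounds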
In short: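 Fluorescence polarization competition: GST-tagged CIB1 (1 uM final) preincubated with compound 15 min at room temperature, then FITC-labelled alphaIIb peptide (100 nM final) added. After 15 min at room temperature, polarization read at Ex 480/Em 540.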

[2] = Primary qHTS for small molecule stabilizers of the endoplasmic reticulum resident proteome: Secreted ER Calcium Modulated Protein (SERCaMP) assay (AID 1508630)
In short: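 The SH-SY5Y reporter protocol was run at 3 concentrations up to 38.3 uM (primary) or 11 concentrations (follow-up): 16 h compound, 100 nM thapsigargin for 4 h, then extracellular luciferase luminescence.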

Chain of Calcium and integrin-binding protein 1 (Homo sapiens) (Q99828 whole entry, looked up): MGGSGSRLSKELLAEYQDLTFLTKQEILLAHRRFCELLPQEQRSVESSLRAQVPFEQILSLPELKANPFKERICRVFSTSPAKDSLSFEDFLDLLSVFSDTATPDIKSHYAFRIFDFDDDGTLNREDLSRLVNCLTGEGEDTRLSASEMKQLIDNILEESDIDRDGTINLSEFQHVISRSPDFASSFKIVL

SMILES | outcome [1] | Potency [2]
CCOc1cc(C(=O)Nc2ccc(Cl)c(-c3nc4ccccc4[nH]3)c2)cc(OCC)c1OCC | inactive | inactive
CCOC(=O)C1=C[C@@]2(CC)CCCN3CCc4c(n1c1ccccc41)[C@H]32 | – | inactive
N#Cc1ccc(C(c2ccc(C#N)cc2)n2cncn2)cc1 | inactive | inactive
CN(C(=O)c1ccc(F)cc1C(F)(F)F)C1CCN(c2nnc(-c3ccnn3C)c3ccccc23)CC1 | inactive | inactive
CN[C@@H](C)C(=O)N[C@H]1CCCC[C@H]2CC[C@@H](C(=O)N[C@@H](c3ccccc3)c3cn(CCCCc4ccc(CCCCn5cc([C@@H](NC(=O)[C@@H]6CC[C@@H]7CCCC[C@H](NC(=O)[C@H](C)NC)C(=O)N76)c6ccccc6)nn5)cc4)nn3)N2C1=O | inactive | inactive
Cc1ccccc1C(C(=O)NC1CCCC1)N(C(=O)Cn1cnc2ccccc21)c1cccc(F)c1 (stereo unspecified) | inactive | inactive
Cc1ccc2c(c1)C(=O)[C@@]1(O)CCN(c3ccccc3)C1=N2 | – | inactive
CC1(C)Cc2c(-c3ccccc3)c(-c3ccc(Cl)cc3)c(CC(=O)O)n2C1 | inactive | inactive
Cc1ccc(NC(=O)c2cccc(C(C)(C)C#N)c2)cc1Nc1ccc2ncn(C)c(=O)c2c1 | inactive | inactive
CN(C)c1ccc(C2Nc3ccc4ccccc4c3C3=C2C(=O)CC(C)(C)C3)cc1Br (stereo unspecified) | inactive | inactive
Cc1cc([C@@H](C)Nc2ccccc2C(=O)O)c2nc(N3CCOCC3)cc(=O)n2c1 | – | inactive
COc1ccc([C@@H]2CC(=O)c3c(O)cc(O[C@@H]4O[C@H](CO[C@@H]5O[C@@H](C)[C@H](O)[C@@H](O)[C@@H]5O)[C@@H](O)[C@H](O)[C@@H]4O)cc3O2)cc1O | inactive | inactive
